Data on 14 compounds can be found in PubChem BioAssay (EPA / NIEHS).

SMILES strings stand for the structures. Results filed as inconclusive are left out. Activity calls are given as the source filed them. Rule for the calls, unless noted: active = hit-call score of the fitted dose curve at least 0.9, where 1 is the maximum; inconclusive = response in the unintended direction; inactive = score below 0.9.

By AC50 is commonly meant the concentration giving half of the maximal activity seen.

Assay [1] can be described thus: Tanguay_ZF_120hpf_MORT_legacy: (Legacy) Oregon State University Tanguay Lab 120 Hour Post-fertilization zebrafish Assay for Mortality (AID 2283633).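 For AC50: fitted as increase in binary mortality versus DMSO negative control.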 The procedure, abridged:
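Brightfield scoring of embryo death (binary) at 24 and 120 hpf; static exposure 6–120 hpf, 28C, sealed and foil-covered. Pronase-dechorionated 5D wild-type larvae, single embryo per well. DMSO 0.64% v/v; trimethyltin chloride 5uM positive control.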

Assay [2] can be described thus: Tanguay_ZF_120hpf_YSE_legacy: (Legacy) Oregon State University Tanguay Lab 120 Hour Post-fertilization zebrafish Assay for Yolk Sac Edema (AID 2283634). In short, it runs like this: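 Binary brightfield scoring of yolk sac edema at 120 hpf; DMSO baseline, gain-of-signal fitting. Dechorionated 5D larvae, one per well, static exposure 6–120 hpf, 28C, 0.64% DMSO. Dead embryos not scored.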

The nature of assay [3]: Tanguay_ZF_120hpf_AXIS_legacy: (Legacy) Oregon State University Tanguay Lab 120 Hour Post-fertilization zebrafish Assay for Body Axis Malformation (AID 2283635). The procedure, abridged:
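Embryos: 5D wild-type, pronase-dechorionated 4 hpf; static exposure 6–120 hpf, 28C, sealed, dark, 1 embryo/well, 0.64% DMSO. 120 hpf axis malformation scored present/absent; dead embryos excluded. Analysed as gain of signal vs DMSO.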

A short description of assay [4]: Tanguay_ZF_120hpf_EYE_legacy: (Legacy) Oregon State University Tanguay Lab 120 Hour Post-fertilization zebrafish Assay for Eye Malformation (AID 2283636).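 Note: binary presence or absence of eye malformation scored by brightfield in 120 hpf larvae.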 The procedure, abridged: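 Binary brightfield scoring of eye defects at 120 hpf after static exposure from 6 hpf of single pronase-dechorionated wild-type embryos (28C, 0.64% DMSO). Non-mortality endpoints omitted where embryos died; fit vs DMSO.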

Assay [5] can be described thus: Tanguay_ZF_120hpf_SNOU_legacy: (Legacy) Oregon State University Tanguay Lab 120 Hour Post-fertilization zebrafish Assay for Snout Malformation (AID 2283637). The procedure, abridged: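 Binary snout-malformation call at 120 hpf in wild-type 5D embryos, chorion removed by pronase, under static exposure from 6 hpf at 28C (0.64% DMSO). Embryos dying by 24 or 120 hpf excluded.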

A short description of assay [6]: Tanguay_ZF_120hpf_JAW_legacy: (Legacy) Oregon State University Tanguay Lab 120 Hour Post-fertilization zebrafish Assay for Jaw Malformation (AID 2283638).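 For AC50: active means more embryos with jaw malformation than DMSO controls.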 The procedure, abridged:
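Binary jaw-malformation calls at 120 hpf by brightfield imaging; DMSO (0.64% v/v) = baseline. Embryos: 5D wild-type, pronase-dechorionated, one per well from 6 hpf, static exposure, 28C, sealed, dark.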

Assay [7] is described as follows: Tanguay_ZF_120hpf_OTIC_legacy: (Legacy) Oregon State University Tanguay Lab 120 Hour Post-fertilization zebrafish Assay for Otic Vesicle Malformation (AID 2283639). The procedure, abridged: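 Wild-type zebrafish larvae, whole-embryo exposure from early stage to 120 hpf at 28C. Binary brightfield scoring of otic vesicle morphology, fitted in the positive direction against the DMSO baseline.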

A short description of assay [8]: Tanguay_ZF_120hpf_PE_legacy: (Legacy) Oregon State University Tanguay Lab 120 Hour Post-fertilization zebrafish Assay for Pericardial Edema (AID 2283640). In short, it runs like this: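 Static waterborne exposure, 5D wild-type embryos, 28C, to 120 hpf; final DMSO 0.64% (vol/vol). Binary PE call at 120 hpf by brightfield; fitted upward vs DMSO baseline. 5uM trimethyltin chloride as positive control.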

Assay [9] in a line: Tanguay_ZF_120hpf_SOMI_legacy: (Legacy) Oregon State University Tanguay Lab 120 Hour Post-fertilization zebrafish Assay for Somite Malformation (AID 2283647). In short, it runs like this:
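Binary brightfield scoring of somite defects at 120 hpf in 5D wild-type larvae; one dechorionated embryo per well, static exposure from 6 hpf, 28C, sealed and dark. Final DMSO 0.64%; trimethyltin chloride 5uM positive control.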

The nature of assay [10]: Tanguay_ZF_120hpf_PFIN_legacy: (Legacy) Oregon State University Tanguay Lab 120 Hour Post-fertilization zebrafish Assay for Pectoral Fin Malformation (AID 2283648).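 Note: each larva judged yes or no for fin defect by brightfield with dead larvae skipped.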 The procedure, abridged:
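Pectoral fin malformation was recorded as a binary endpoint at 120 hpf in wild-type Tropical 5D larvae, which had been dechorionated and exposed statically from 6 hpf at 28C in 0.64% DMSO. Dead embryos were excluded.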

Assay [11] in a line: Tanguay_ZF_120hpf_CFIN_legacy: (Legacy) Oregon State University Tanguay Lab 120 Hour Post-fertilization zebrafish Assay for Caudal Fin Malformation (AID 2283649). In short, it runs like this:
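Dechorionated 5D wild-type zebrafish, static exposure 6–120 hpf, 28C, sealed and dark, 0.64% v/v DMSO final. Binary fin-malformation call at 120 hpf, brightfield; gain of signal vs DMSO baseline.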

A short description of assay [12]: Tanguay_ZF_120hpf_CIRC_legacy: (Legacy) Oregon State University Tanguay Lab 120 Hour Post-fertilization zebrafish Assay for Circulatory Malformation (AID 2283651). The procedure, abridged:
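Binary circulatory-malformation call at 120 hpf via brightfield imaging, relative to DMSO controls. Embryos (5D strain, chorion removed) received static, light-shielded exposure at 28C.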

Assay [13] in a line: Tanguay_ZF_120hpf_SWIM_legacy: (Legacy) Oregon State University Tanguay Lab 120 Hour Post-fertilization zebrafish Assay for Swim Bladder Malformation (AID 2283654).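 Note: swim bladder malformation in each larva scored yes or no under brightfield.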 The procedure, abridged:
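Scoring is binary for swim bladder defects at 120 hpf, by brightfield inspection of zebrafish larvae. Embryos were exposed singly from 6 hpf after pronase dechorionation, at 28C with 0.64% DMSO; mortality excluded scoring.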

Assay [14] can be described thus: Tanguay_ZF_120hpf_TRUN_legacy: (Legacy) Oregon State University Tanguay Lab 120 Hour Post-fertilization zebrafish Assay for Truncated Body (AID 2283655). In short, it runs like this:
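Whole-embryo zebrafish screen: dechorionated 5D embryos, static exposure 6–120 hpf, 28C, sealed foil-covered plates, 0.64% DMSO. Binary truncation call; gain of signal versus DMSO baseline.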

Assay [15] in a line: Tanguay_ZF_120hpf_NC_legacy: (Legacy) Oregon State University Tanguay Lab 120 Hour Post-fertilization zebrafish Assay for Notochord and Tail Malformation (AID 2283656). The procedure, abridged: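 Binary notochord-distortion calls, made by brightfield inspection, form the read-out; activity is fitted in the positive direction against DMSO. Exposure ran statically from 6 to 120 hpf at 28C with 0.64% DMSO.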

Assay [16] addresses Cellular tumor antigen p53 (Homo sapiens) (UniProt P04637). As to the kind of experiment: TOX21_p53_BLA_p4_ratio: Tox21 HCT-116 p53 Agonism Beta-lactamase Assay, Ratio, Phase 4 (AID 2283601). The procedure, abridged: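 Signal is the blue/green (460nm/530nm) ratio of cleaved versus uncleaved CCF4-AM substrate, read after 2 h substrate loading. Cells were HCT116 carrying the p53-responsive beta-lactamase reporter, dosed 16 h at 37C, 5% CO2; CellTiter-Glo measured in parallel.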

Assay [17] is described as follows: Tanguay_ZF_120hpf_BRAI_legacy: (Legacy) Oregon State University Tanguay Lab 120 Hour Post-fertilization zebrafish Assay for Brain Malformation (AID 2283641). The procedure, abridged: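 Read-out: binary brain morphology call at 120 hpf (brightfield), fitted in gain-of-signal direction vs DMSO. Wild-type Tropical 5D embryos, static exposure, 28C, 0.64% DMSO final; 5uM trimethyltin chloride as positive control.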

Assay [18] is described as follows: Tanguay_ZF_120hpf_PIG_legacy: (Legacy) Oregon State University Tanguay Lab 120 Hour Post-fertilization zebrafish Assay for Pigmentation Malformation (AID 2283650). The procedure, abridged:
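Pigment malformation recorded as a binary call at 120 hpf in zebrafish (Tropical 5D) exposed singly from 6 hpf after pronase dechorionation. Static, sealed, 28C exposure, 0.64% DMSO; mortality excludes scoring; positive-direction fit against DMSO.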

Read-out in assay [19]: solute carrier (SLC22A6), SLC22A6 (gene 9356)
Kind of assay: LTEA_HepaRG_SLC22A6: Life Technologies and Expression Analysis (LTEA) Assay for solute carrier (SLC22A6) using HepaRG (AID 2283653; active = hit-call score of the fitted dose curve at least 0.9, where 1 is the maximum; inactive = score below 0.9). Conditions: mRNA level, 48 h; actives raise or lower the signal. In short, it runs like this: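 HepaRG, human liver line; 48 h chemical exposure; 8-pt half-log series from 100 uM in 0.5% DMSO, duplicate wells. Readout: TaqMan qRT-PCR of SLC22A6 mRNA, housekeeping-normalised; bidirectional curve fit vs DMSO baseline.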

Chain of Cellular tumor antigen p53 (Homo sapiens) (P04637 whole entry, looked up): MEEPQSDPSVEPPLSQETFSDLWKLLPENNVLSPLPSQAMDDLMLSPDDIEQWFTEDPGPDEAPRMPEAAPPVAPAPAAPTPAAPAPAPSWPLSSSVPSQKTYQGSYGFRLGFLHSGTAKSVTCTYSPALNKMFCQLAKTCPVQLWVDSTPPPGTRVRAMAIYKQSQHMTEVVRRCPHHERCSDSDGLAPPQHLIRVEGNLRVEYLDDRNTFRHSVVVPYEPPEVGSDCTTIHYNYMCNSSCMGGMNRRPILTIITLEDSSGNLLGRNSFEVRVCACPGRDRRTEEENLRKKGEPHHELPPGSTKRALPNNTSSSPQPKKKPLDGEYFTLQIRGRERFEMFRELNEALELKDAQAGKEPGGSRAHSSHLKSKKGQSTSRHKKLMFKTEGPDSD

Take `CO[C@@H]1COCC[C@@H]1N[C@@H]1CC[C@@](C(=O)N2CCc3ncc(C(F)(F)F)cc3C2)(C(C)C)C1`: the compound was classed as inactive in assay [1], in [2], in assay [3], in assay [4], in assay [5] and in [6]. Further, the call in assay [7], in assay [8], in assay [9], in assay [10], in assay [11] and in assay [12] was inactive. Moreover, the result in [13], in [14] and in [15] was inactive.
As for `CC(C)c1cccc(C(C)C)c1NC(=O)NS(=O)(=O)c1cc(C(C)(C)O)co1`, the outcome in assay [16], in [1], in assay [2], in [4], in assay [5] and in [7] was inactive. Further, the outcome in [8], in assay [10], in assay [11], in assay [12], in assay [14] and in assay [15] was inactive.
With `C=CCc1ccc(OC)c(OC)c1`, the result in assay [16], in [2], in assay [3], in assay [4], in assay [5] and in assay [6] was inactive. For the same compound, the outcome in assay [7], in [8], in assay [17], in [9], in [10] and in assay [12] was inactive. The compound was called inactive in assay [13], in assay [14] and in [15].
As to `CC(C)(C)c1ccccc1`, the AC50 in assay [1] is 13.1 µM (active); in [5] it was 5.01 µM (active); in [6], 4.3 µM (active). Besides, the call in assay [2], in assay [3], in assay [4], in assay [7], in assay [8] and in assay [17] was inactive. The call in [9], in assay [10], in assay [11], in assay [12], in assay [13] and in assay [14] was inactive. The compound was classed as inactive in [15].
For the compound `Cc1occc(=O)c1O`, the result in [1], in assay [2], in assay [3], in assay [4], in assay [5] and in [6] was inactive. Besides, the compound was classed as inactive in [7], in assay [8], in assay [9], in assay [10], in assay [11] and in [18]. The call in [12], in assay [19], in assay [13], in [14] and in assay [15] was inactive.
Consider `CCCCCCCC(=O)OC`, for which the result in assay [16], in assay [1], in [2], in [3], in assay [4] and in assay [5] was inactive. For the same compound, the call in assay [8], in assay [9], in [10], in assay [11], in [18] and in assay [12] was inactive. The outcome in [13], in [14] and in assay [15] was inactive.
`CC(COCC(C)OC(=O)c1ccccc1)OC(=O)c1ccccc1` (stereo not given): the result in assay [1], in assay [2], in assay [3], in [4], in assay [5] and in assay [6] was inactive. The outcome in assay [7], in [17], in assay [9], in assay [11], in assay [12] and in assay [13] was inactive. For the same compound, the result in [14] was inactive.
In the case of `C=CCCCCCCCCCCCC`, the result in [16], in assay [1], in [2], in [3], in assay [4] and in [7] was inactive. For the same compound, the compound was classed as inactive in assay [8], in [9], in [10], in [12], in assay [13] and in assay [14]. Besides, the call in [15] was inactive.
Consider `CC(=O)O[C@]1(C(C)=O)CC[C@H]2[C@@H]3C=C(Cl)C4=CC(=O)[C@@H]5C[C@@H]5[C@]4(C)[C@H]3CC[C@@]21C`, for which the outcome in assay [1], in assay [2], in assay [3], in assay [4], in assay [5] and in assay [6] was inactive. Moreover, the call in assay [8], in assay [17], in [9], in assay [11], in assay [18] and in assay [12] was inactive. Also, the outcome in [13] was inactive.
`CC(C)COC(=O)CCCCC(=O)OCC(C)C`: the compound was classed as inactive in assay [1], in [2], in assay [3], in assay [4], in assay [5] and in [6]. For the same compound, the call in assay [7], in assay [9], in [11], in [13], in assay [14] and in assay [15] was inactive.
On to `COc1ccc(C(=O)Nc2nc3ccccc3c(NCc3ccccc3)c2C#N)cc1`, for which the AC50 in [16] is 72.8 µM (active). In addition, the compound was called inactive in assay [1], in assay [2], in assay [3], in assay [5], in assay [6] and in [18]. Further, the outcome in [12], in [13] and in [15] was inactive.
Turning to `CCCCC(CC)COC(=O)CCCCCCCC(=O)OCC(CC)CCCC` (stereo not given), the outcome in assay [16], in [1], in assay [2], in [3], in [4] and in assay [5] was inactive. Besides, the call in [9], in assay [10], in [11], in assay [12], in assay [13] and in assay [14] was inactive.
Consider `O=C1NC(=O)C(c2ccccc2)(c2ccccc2)N1`, for which the call in [1], in assay [2], in assay [3], in assay [4], in assay [5] and in assay [6] was inactive. Moreover, the compound was called inactive in [8], in assay [9], in assay [10], in assay [11], in assay [12] and in assay [13]. Besides, the compound was called inactive in assay [14] and in assay [15].
Consider `CC(N)=O`, for which the outcome in assay [1], in [2], in assay [3], in [4], in assay [5] and in [6] was inactive. Besides, the compound was classed as inactive in [7], in assay [8], in assay [9], in [10], in [12] and in [13]. Further, in [15], the compound was called inactive.
